Results from paper PMC5540273 (PLoS ONE, 2017).

Columns and labels:
Settings in all cases: concentration: 1 μM, replicates: in singlicate; n = 1
FLT3 = system: FLT3
FLT4 = system: FLT4
FRK = system: FRK
FYN = system: FYN
GAK = system: GAK
GCN2(Kin.Dom.2,S808G) = system: T1, GCN2(Kin.Dom.2,S808G)
T1 construct: gene EIF2AK4

GRK1 = system: GRK1
GRK2 = system: T2, GRK2
T2 construct: gene ADRBK1

GRK3 = system: T3, GRK3
T3 construct: gene ADRBK2

GRK4 = system: GRK4
GRK7 = system: GRK7
GSK3A = system: GSK3A
GSK3B = system: GSK3B
HASPIN = system: T4, HASPIN
T4 construct: gene GSG2

HCK = system: HCK
HIPK1 = system: HIPK1
HIPK2 = system: HIPK2
HIPK3 = system: HIPK3
HIPK4 = system: HIPK4
HPK1 = system: HPK1
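Also: KINOMEscan kinase panel screen.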

| Compound | %Inh (FLT3) | %Inh (FLT4) | %Inh (FRK) | %Inh (FYN) | %Inh (GAK) | %Inh (GCN2(Kin.Dom.2,S808G)) | %Inh (GRK1) | %Inh (GRK2) | %Inh (GRK3) | %Inh (GRK4) | %Inh (GRK7) | %Inh (GSK3A) | %Inh (GSK3B) | %Inh (HASPIN) | %Inh (HCK) | %Inh (HIPK1) | %Inh (HIPK2) | %Inh (HIPK3) | %Inh (HIPK4) | %Inh (HPK1) |
| --- | --- | --- | --- | --- | --- | --- | --- | --- | --- | --- | --- | --- | --- | --- | --- | --- | --- | --- | --- | --- |
| Cn1cncc1-c1ccc2ncnc(Nc3ccc(OCc4ccccc4)cc3)c2c1 [GW320571] | 62% | 6% | 8% | 12% | 0% | 0% | 8% | 7% | 0% | 0% | 0% | 0% | 4% | 10% | 0% | 41% | 49% | 51% | 13% | 32% |
| NC(=O)c1nnc2ccccc2c1N | 15% | 5% | 0% | 0% | 24% | 13% | 12% | 67% | 13% | 28% | 0% | 5% | 24% | 73% | 0% | 45% | 50% | 37% | 4% | 0% |
| Cc1cccc(-c2nc(Nc3ccncc3)c3ccccc3n2)n1 [GW855857] | 0% | 1% | 15% | 13% | 0% | 0% | 0% | 0% | 0% | 0% | 0% | 4% | 0% | 26% | 11% | 41% | 0% | 0% | 19% | 9% |
| CC(=O)Nc1nc2cnc(Nc3cc(NC(=O)c4cccc(CCC#N)c4)ccc3C)nc2s1 | 0% | 30% | 83% | 4% | 7% | 0% | 0% | 0% | 0% | 0% | 6% | 0% | 0% | 21% | 21% | 15% | 20% | 6% | 5% | 0% |
| COc1cccc(-c2cc(-c3c[nH]nc3-c3ccccn3)ccn2)c1 [GW680338] | 0% | 83% | 10% | 11% | 75% | 7% | 1% | 0% | 14% | 0% | 0% | 3% | 8% | 23% | 0% | 11% | 10% | 22% | 21% | 25% |
| CCn1c(-c2ccccn2)nc2cnccc21 [SB-736398] | 2% | 0% | 17% | 0% | 9% | 10% | 1% | 5% | 78% | 1% | 0% | 22% | 0% | 47% | 0% | 0% | 13% | 0% | 0% | 38% |
| Nc1nc(-c2nccs2)c(-c2ccnc3ccccc23)s1 [GW693542] | 2% | 0% | 0% | 17% | 45% | 17% | 0% | 0% | 39% | 21% | 0% | 5% | 14% | 0% | 0% | 3% | 0% | 21% | 0% | 30% |
| COc1ccc(Nc2nccc(-c3cccc(NC(=O)c4cc5cc(F)ccc5[nH]4)c3)n2)cc1 [GSK1229782] | 39% | 0% | 40% | 31% | 49% | 4% | 0% | 0% | 45% | 0% | 0% | 31% | 0% | 39% | 0% | 0% | 46% | 0% | 36% | 65% |
| Fc1cccc(COc2nnc(-c3ccc4c(c3)CCO4)o2)c1 | 4% | 0% | 0% | 0% | 2% | 5% | 0% | 0% | 23% | 0% | 8% | 0% | 9% | 44% | 0% | 25% | 23% | 0% | 3% | 0% |
| Cl.c1ccc(-c2n[nH]cc2-c2ccnc(-c3ccc(CN4CCOCC4)cc3)c2)nc1 [GW776245] | 0% | 14% | 0% | 0% | 46% | 0% | 37% | 0% | 0% | 31% | 0% | 0% | 0% | 0% | 13% | 54% | 0% | 0% | 17% | 64% |
